Experimental data: PubChem BioAssay AID588675 (Johns Hopkins Ion Channel Center, 2011)
Hit rate of the full screen: of about 310,000 compounds, about 1,900 (0.61%) were called active. The sample holds actives, similar compounds and a random draw of the others, so the mix is not that of the screen.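 Rule for the calls: active = plate-corrected calcium response at least 3 library SD above typical, normal starting fluorescence, not activating the receptor alone; inactive = the rest.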

Each compound was assayed against Mas-related G-protein coupled receptor member X1 (Homo sapiens) (UniProt Q96LB2) (assay: allosteric enhancers of human MrgX1 signaling – HEK293 cells, Fluo-4 calcium flux, primary screen (AID 588675;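 note: compound read alongside a low EC10 to EC30 dose of BAM8-22 agonist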;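 for B-score: peak minus trough fluorescence over baseline measured at the second addition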)). Settings: MrgX1-HEK293, Fluo-4 calcium flux, FDSS, at 10 µM; hits give high values.
Chain of Mas-related G-protein coupled receptor member X1 (Homo sapiens) (Q96LB2 whole entry, looked up): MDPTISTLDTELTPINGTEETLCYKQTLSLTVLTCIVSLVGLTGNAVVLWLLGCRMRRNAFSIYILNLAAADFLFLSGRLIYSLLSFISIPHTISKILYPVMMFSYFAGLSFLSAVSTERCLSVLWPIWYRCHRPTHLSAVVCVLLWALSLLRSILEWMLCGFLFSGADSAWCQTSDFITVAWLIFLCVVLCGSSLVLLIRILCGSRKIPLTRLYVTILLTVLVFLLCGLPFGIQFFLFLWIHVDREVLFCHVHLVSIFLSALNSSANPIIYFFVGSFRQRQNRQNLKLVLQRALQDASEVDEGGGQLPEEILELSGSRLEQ
With `Cc1cc(NC(=O)CS(=O)(=O)c2cn(C)c3ccccc23)no1` the B-score was “inactive”.
For `O=C(Nc1ncc([N+](=O)[O-])s1)C1COc2ccccc2O1` (stereo not drawn), the B-score was “inactive”.
With `O=C(c1noc2c1CCCC2)N1CCc2ccccc2C1` the B-score was “inactive”.
With `CC(N=Cc1nc(-c2ccccc2)oc1O)c1ccccc1` (stereo not drawn) the B-score was “inactive”.
For `COC(=O)c1c(NC(=O)CSc2nncs2)sc2c1CCCCC2`, the B-score was “inactive”.
For `Fc1cccc(Cl)c1COc1ccc(-c2nnco2)cc1`, the B-score was 13.2 (active).
In the case of `COc1ccc(Cc2nc(-c3ccccn3)no2)cc1OC`, the B-score is reported as 8.9 (active).
With `Cc1ccc2c(=O)oc(N(C)C)nc2c1` the B-score was “inactive”.
With `CCCCn1c(N)c(N(CCOC)C(=O)COc2c(C)cccc2C)c(=O)[nH]c1=O` the B-score was “inactive”.
With `O=C(Nc1ccccc1N1CCOCC1)c1csc2c1CCCC2` the B-score was 12 (active).
With `Cc1cccc(N2CCN(C(=O)COCc3cc(-c4ccc5c(c4)OCO5)on3)CC2)c1C` the B-score was “inactive”.
In the case of `Cc1cccc(C)c1NC(=S)N(Cc1cccnc1)Cc1ccccc1Cl`, the B-score is reported as 10.5 (active).
For `Cc1ccc(C(=O)Oc2ccc(C(=S)N3CCOCC3)cc2)cc1`, the B-score was “inactive”.
In the case of `COc1ccc(N2C(=O)C(Cc3ccccc3)NC2=S)cc1` (stereo not drawn), the B-score is reported as “inactive”.
`COc1ccc(Nc2ncnc3ccc(Br)cc23)c(OC)c1` was tested, and the B-score was “inactive”.
In the case of `O=C(NCC(=O)N1CCC2(CC1)NCCc1[nH]cnc12)c1ccc(Br)cc1`, the B-score is reported as “inactive”.
With `Cn1c(-c2sc3cc(C(F)(F)F)cnc3c2-c2ccccc2)n[nH]c1=S` the B-score was 9.48 (active).
`CN(C)S(=O)(=O)Oc1ccccc1C(=O)Nc1ccccc1Cl` was tested, and the B-score was “inactive”.
With `O=C(NCc1cccs1)C1CCN(S(=O)(=O)c2ccc3c(c2)OCCO3)CC1` the B-score was “inactive”.
`COc1cccc(Oc2ccc(N)cc2)c1` was tested, and the B-score was “inactive”.
`O=C(NCc1ccccc1Cl)c1ccc2c(=O)n(CC3CCCO3)c(=S)[nH]c2c1` (stereo not drawn) was tested, and the B-score was “inactive”.
For `CCOc1cccc(NC(=O)CC#N)c1`, the B-score was “inactive”.
In the case of `CCOC(=O)C1CCN(S(=O)(=O)c2ccc3c(c2)N(C)C(=O)CC(=O)N3C)CC1`, the B-score is reported as “inactive”.
`CC[C@@H](C)[C@@H](C(=O)N1CCN(C(=O)OC(C)(C)C)CC1)n1cc(CCC(=O)O)nn1` was tested, and the B-score was “inactive”.
With `CC(C)(C)c1ccc(Oc2ccc(N)cc2)cc1` the B-score was “inactive”.
With `CCOc1ccc2nc(N(CCCN(C)C)C(=O)c3ccc(C(=O)c4ccccc4)cc3)sc2c1` the B-score was “inactive”.
For `COC(=O)Cc1[nH]n(-c2nc3ccccc3s2)c(=O)c1C(C)=Nc1ccc(OC)cc1`, the B-score was “inactive”.
`CCCc1ccc(OCCNC(=O)c2ccco2)cc1` was tested, and the B-score was “inactive”.
In the case of `C=CCn1cc(Cl)cc(C(=O)Nc2ccccc2)c1=O`, the B-score is reported as “inactive”.
`COc1cccc(-c2nnc(NC(=O)c3ccc(S(=O)(=O)N(CC(C)C)CC(C)C)cc3)o2)c1` was tested, and the B-score was “inactive”.
In the case of `O=C(CNS(=O)(=O)c1ccccc1)N1CCN(C(=O)c2ccco2)CC1`, the B-score is reported as “inactive”.
In the case of `Cc1cc2c(cc1C)[n+](C)cn2CC(O)COCC1CC=CCC1` (stereo not drawn), the B-score is reported as “inactive”.
`Cc1cc2ncn(CCCCOc3ccccc3)c2cc1C` was tested, and the B-score was 10.8 (active).
With `COC(=O)C1=C(C)N(C)C(=S)NC1c1cc(OC)ccc1OC` (stereo not drawn) the B-score was “inactive”.
`CCC(C)NC(=O)c1ccc(N2CCC3(CC2)OCCO3)c([N+](=O)[O-])c1` (stereo not drawn) was tested, and the B-score was “inactive”.
With `Cc1nc2ccccc2n1CC(O)c1ccccc1` (stereo not drawn) the B-score was “inactive”.
In the case of `COC(=O)c1ccc(/C=N/N2C(C)CCCC2C)cc1` (stereo not drawn), the B-score is reported as 6.7 (active).
With `Cc1ccc(C)c(N2CCN(S(=O)(=O)c3c(C)[nH]c(C)c3C(=O)N3CCCC3)CC2)c1` the B-score was “inactive”.
For `Cc1ccc2c(C)c(C(=O)N(C)CCC3CCCCO3)oc2c1C` (stereo not drawn), the B-score was 11.2 (active).
`O=C(NC(=S)NC1CCCCC1)c1ccc(Cl)cc1` was tested, and the B-score was “inactive”.
For `C/C(=N\Nc1ncc(Cl)cc1Cl)c1cccs1`, the B-score was 8.26 (active).
For `COc1ccc(C(=O)NNC(=S)NC(=O)c2ccccc2)cc1`, the B-score was “inactive”.
With `COc1ccccc1NC(=O)N1CCCC1C(=O)NCc1cccs1` (stereo not drawn) the B-score was “inactive”.
`COc1ccc(OC)c(Nc2nc3ccccc3n3cnnc23)c1` was tested, and the B-score was 9.87 (active).
In the case of `CC(=O)Nc1ccc(Nc2c([N+](=O)[O-])cc(S(C)(=O)=O)cc2[N+](=O)[O-])cc1`, the B-score is reported as “inactive”.
`COC(=O)c1c(NC(=O)CCN2CCOCC2)sc2c1CCCC2` was tested, and the B-score was “inactive”.
For `O=C(CCc1[nH]c2ccccc2c1Sc1ccccc1)N(CCO)CCO`, the B-score was “inactive”.
`O=C(Oc1ccc(F)cc1)N1CCOCC1` was tested, and the B-score was “inactive”.
For `CCCC1OC23CCCCC2C(C#N)(C#N)C1(C#N)C(=N)O3` (stereo not drawn), the B-score was “inactive”.
`Cn1c(-c2sccc2OCc2cccc(C(F)(F)F)c2)n[nH]c1=S` was tested, and the B-score was “inactive”.
`Cc1c(C(=O)N2CCCc3ccccc32)sc2nc(-c3ccccc3)cn12` was tested, and the B-score was 10.8 (active).
In the case of `CC(=O)Nc1ccc(S(=O)(=O)N2CCN(C(=O)c3ccccc3F)CC2)cc1`, the B-score is reported as “inactive”.
With `Cc1oc(-c2ccccc2F)nc1CS(=O)CC(=O)NCCN1CCCCC1C` (stereo not drawn) the B-score was “inactive”.
For `Fc1ccc(COc2ccc(-c3nnco3)cc2)cc1`, the B-score was “inactive”.
`Clc1ncn(CCOc2ccccc2)c1Cl` was tested, and the B-score was “inactive”.
`CCOc1cccc2c1OC1(CCCCC1)N1N=C(c3cccnc3)CC21` (stereo not drawn) was tested, and the B-score was “inactive”.
In the case of `COc1ccc(/C(C)=N/NC(=O)CCC(=O)Nc2ccc(Cl)cc2Cl)c(OC)c1`, the B-score is reported as “inactive”.
For `CN(C)CCCCCN(C)Cc1cc2ccccc2o1`, the B-score was “inactive”.
For `COCCNC(=O)c1ccc2nc(Cc3ccc(OC)c(OC)c3)oc2c1`, the B-score was “inactive”.
With `CN1C(C)(C)CC(NC(=O)CCC(=O)NC2CC(C)(C)N(C)C(C)(C)C2)CC1(C)C` the B-score was “inactive”.
`COc1ccc(-c2nc(N)ncc2-c2ccc(Cl)cc2)c(O)c1` was tested, and the B-score was “inactive”.
For `CCS(=O)(=O)C1=NSC2=NC(=O)/C(=C\c3ccc(OS(=O)(=O)c4ccccc4)cc3)C(=N)N21`, the B-score was 24.2 (active).
`CC(C)C(=O)Nc1ccc2oc(=O)ccc2c1` was tested, and the B-score was “inactive”.
In the case of `Cc1ccc(CNS(=O)(=O)c2ccc3c(c2)N(C)CCO3)cc1`, the B-score is reported as “inactive”.
For `Cc1ccc(N2CC(C(=O)Nc3cc(Cl)ccc3-n3cncn3)CC2=O)cc1` (stereo not drawn), the B-score was “inactive”.
For `c1ccc(-c2ccc3c(c2)NC(C2Nc4cc(-c5ccccc5)ccc4O2)O3)cc1` (stereo not drawn), the B-score was “inactive”.
`Cc1occc1C(=O)Nc1nnc(C2CCCCC2)s1` was tested, and the B-score was “inactive”.
For `CCOc1ccc(NC(=O)CCS(=O)(=O)c2ccc3c(c2)CCCN3C(=O)CC)cc1`, the B-score was “inactive”.
For `CC(=O)N1c2ccc(S(=O)(=O)N3CCCC(C(=O)Nc4cccc(F)c4)C3)cc2CC1C` (stereo not drawn), the B-score was “inactive”.
For `Cc1cccc(NC(=O)C(C)N2C(=O)C3C4CC(C(Br)C4Br)C3C2=O)c1` (stereo not drawn), the B-score was 9.03 (active).
With `CCC1=C(OC(=O)N(CC)CC)N2C(=O)OC(=NCC3CC3)[C@]2(C)[C@H]2C1=CC[C@H]1C(=O)N(CC(=O)OC)C(=O)[C@H]12` the B-score was “inactive”.
In the case of `Cc1nn(C(=O)c2ccoc2C)c(N)c1-c1ccccc1`, the B-score is reported as 15.4 (active).
With `CC(C)C(=O)NCC(c1cccs1)S(=O)(=O)c1ccc(F)cc1` (stereo not drawn) the B-score was “inactive”.
For `Cc1c(CCC(=O)O)c(=O)oc2cc3occ(-c4ccccc4)c3cc12`, the B-score was 7.5 (active).
`CCC1=NN2C(=N)/C(=C/c3cc(C)n(-c4ccccc4)c3C)C(=O)N=C2S1` was tested, and the B-score was “inactive”.
For `CCCC1C(=O)N2C(N(C)C)=Nc3ccc(C)cc3N2C1=O` (stereo not drawn), the B-score was “inactive”.
`N#C/C(=C1/CCCN1)c1ccccn1` was tested, and the B-score was “inactive”.
In the case of `COC(=O)c1ccc(CN2CCN(CCCc3ccccc3)C(CCO)C2)cc1` (stereo not drawn), the B-score is reported as “inactive”.
For `CCOCc1nnc(NC(=O)CSc2ccc(C)cc2)s1`, the B-score was “inactive”.
For `CC(C)c1ccc(Nc2nnc(SCC(=O)c3nnc(-c4ccccc4)o3)s2)cc1`, the B-score was “inactive”.
With `CCCCNS(=O)(=O)c1ccc(S(=O)(=O)n2cnc3ccccc32)cc1` the B-score was “inactive”.
In the case of `Cc1ccc2c(c1)c1ncnc(N3CCc4ccccc4C3)c1n2C`, the B-score is reported as 8.06 (active).
For `O=C1NC2(CCCCCC2)C(=O)N1CCS(=O)(=O)Oc1ccccc1`, the B-score was “inactive”.
For `CC(=O)N/N=C/c1cc2c(cc1[N+](=O)[O-])OCO2`, the B-score was “inactive”.
With `C/C(=N\NC(=O)c1ccoc1C)c1ccccc1O` the B-score was “inactive”.
For `CC(C)CC(=O)NC(=S)NCc1ccccc1`, the B-score was “inactive”.
For `CC(/C=C/c1ccccc1)=N\NC(=O)C1CC1(C)c1ccccc1` (stereo not drawn), the B-score was “inactive”.
With `COc1cccc(NS(=O)(=O)c2ccc(-c3coc(C)n3)cc2)c1` the B-score was “inactive”.
For `CCOc1ccc(OCC)c(NC(=O)CSc2nnc(Cn3cnc4ccccc43)n2C)c1`, the B-score was “inactive”.
In the case of `Cc1cccc(C(=O)OCC(=O)Nc2ccc(F)cc2)c1`, the B-score is reported as “inactive”.
In the case of `COc1ccc(Nc2nc(=O)[nH]nc2C)cc1`, the B-score is reported as “inactive”.
With `CSc1cccc(NC(=O)C2CCCN2S(=O)(=O)c2ccc3c(c2)CCC(=O)N3)c1` (stereo not drawn) the B-score was “inactive”.
`COc1ccc(Oc2cn[nH]c2-c2ccc(OC)cc2O)cc1` was tested, and the B-score was 6.54 (active).
With `COCCCN(C(=O)CSCc1ccc(C)cc1)c1c(N)n(Cc2ccccc2)c(=O)[nH]c1=O` the B-score was “inactive”.
In the case of `Cc1ccc(NC(=O)c2cc3ccccc3o2)cc1`, the B-score is reported as “inactive”.
With `Cc1ccnc(NC(=O)C(C)N2C(=O)c3ccccc3C2=O)c1` (stereo not drawn) the B-score was 7.9 (active).
For `O=C(NC(Cc1ccccc1)C(=O)O)/C(=C\c1ccccc1)NC(=O)c1ccco1` (stereo not drawn), the B-score was “inactive”.
`CC(C)N1C(=S)SC(C)(C)C1n1oc(=O)n(-c2ccc(Cl)c(Cl)c2)c1=O` (stereo not drawn) was tested, and the B-score was “inactive”.
`Cc1ccsc1C1C(C#N)=C(N)OC2=C1C(=O)CC(C)C2` (stereo not drawn) was tested, and the B-score was “inactive”.
With `Cc1cc(/C=C2\SC(=O)N(C)C2=O)c(C)n1-c1cccc(C(=O)O)c1` the B-score was “inactive”.
For `Cc1ccc(NC(=O)C(C)OC(=O)Cc2c[nH]c3ccccc23)cc1S(=O)(=O)N1CCOCC1` (stereo not drawn), the B-score was “inactive”.
In the case of `Cc1ccc(S(=O)(=O)n2nc(OC(=O)C(C)(C)C)cc2N)cc1`, the B-score is reported as “inactive”.
For `CC(=O)N1N=C(c2ccncc2)OC1(Cc1ccccc1)Cc1ccccc1`, the B-score was 7.85 (active).
